# Only a selection was taken, and the strongest signals are over-represented in it overall.
# B1: PX9961W-pdi-543-27-543 (Parabacteroides distasonis) (protein)
# chain: EGNATTTSYFLNDQQAIDAIDGLYERFHQEGCYGRELFWEQGAACDIVWGRTRGYNSLATLAYTGDESPLRDVFSRMYSTMSRANWIIQELVKKEKGTTLTAVEKRSLGEAYFSRGWAHYLIAYRYGTDKQGVPFVRYEDFPDDYDNSIPPQQATVMDNYKLIIEDMDKAIAYLPIFESYDADNRGRAHQAAAVAFKAKTYAYWATWDATQWNNVIEMVNQLENNYNRDLAPTFAELFSSDLKDYWNAEYLWTIPSIGGALPGGTEFPGIILENKGWGKYNGWGQMKPSYDIYEEMAKDGKGNDRLVRSILEYNQEFPFFGETRKFWSTSDLEAGFMINKYMDAFKYSDPVGEGAVSANGDWPTVRVNFPIIRFAEMLLFRAEAYLMTGQADKATADINRIRLRSNLTPLTGTATMKDLYHERRCELAFEFTDHLFDLKRWNRSSNADIKTLADKELNAHPRIRRYEDRANPESAFTIIGYEDYTNKNAYQAHMMVFPYPSEEITKSNGQLKQNEGY
# Legend:
# Assay in all cases: glycan array binding signal (z-score within array); higher = stronger binding
# Conditions in all cases: glycan notation: IUPAC condensed, linker removed
# [1] = biological target: GlcNAc(b1-3)Gal(b1-4)GlcNAc(b1-3)Gal(b1-4)GlcNAc(b1-3)Gal(b1-4)GlcNAc(b1-3)Gal(b1-4)GlcNAc(b1-2)[GlcNAc(b1-3)Gal(b1-4)GlcNAc(b1-3)Gal(b1-4)GlcNAc(b1-3)Gal(b1-4)GlcNAc(b1-3)Gal(b1-4)GlcNAc(b1-6)]Man(a1-6)[GlcNAc(b1-3)Gal(b1-4)GlcNAc(b1-3)Gal(b1-4)GlcNAc(b1-3)Gal(b1-4)GlcNAc(b1-3)Gal(b1-4)GlcNAc(b1-2)Man(a1-3)]Man(b1-4)GlcNAc(b1-4)[Fuc(a1-6)]GlcNAc
# Procedure, shortened: (§1)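 From the Consortium for Functional Glycomics database, 3228 arrays were curated, keeping only those whose protein sequence was available. Binding is given as a within-array Z-score averaged across arrays sharing a protein sequence and across linkers. Negative Z-scores can be read as non-binding.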
# [2] = biological target: GlcNAc(b1-4)[GlcNAc(b1-6)]GalNAc
# Procedure, shortened: as §1
# [3] = biological target: Kdn(a2-3)Gal(b1-4)GlcNAc
# Procedure, shortened: as §1
# [4] = biological target: Neu5Ac(a2-3)Gal(b1-3)[Fuc(a1-4)]GlcNAc
# Procedure, shortened: as §1
# [5] = biological target: Neu5Ac(a2-3)Gal(b1-3)[Fuc(a1-4)]GlcNAc(b1-3)Gal(b1-3)[Fuc(a1-4)]GlcNAc
# Procedure, shortened: as §1
# [6] = biological target: Neu5Ac(a2-3)Gal(b1-3)[Neu5Ac(a2-6)]GalNAc
# Procedure, shortened: as §1
# [7] = biological target: Neu5Ac(a2-3)Gal(b1-4)GlcNAc(b1-2)Man(a1-3)[Neu5Ac(a2-3)Gal(b1-4)GlcNAc(b1-2)Man(a1-6)]Man(b1-4)GlcNAc(b1-4)GlcNAc
# Procedure, shortened: as §1
# [8] = biological target: Neu5Ac(a2-3)Gal(b1-4)GlcNAc(b1-3)Gal(b1-4)GlcNAc
# Procedure, shortened: as §1
# [9] = biological target: Neu5Ac(a2-3)Gal(b1-4)GlcNAc(b1-3)[Neu5Ac(a2-3)Gal(b1-4)GlcNAc(b1-6)]GalNAc
# Procedure, shortened: as §1
# [10] = biological target: Neu5Ac(a2-3)Gal(b1-4)[Fuc(a1-3)]GlcNAc
# Procedure, shortened: as §1
# [11] = biological target: Neu5Ac(a2-6)Gal(b1-4)GlcNAc(b1-2)Man(a1-3)[GlcNAc(b1-4)][Neu5Ac(a2-6)Gal(b1-4)GlcNAc(b1-2)Man(a1-6)]Man(b1-4)GlcNAc(b1-4)GlcNAc
# Procedure, shortened: as §1
# [12] = biological target: Neu5Ac(a2-6)Gal(b1-4)GlcNAc(b1-2)Man(a1-3)[Neu5Ac(a2-3)Gal(b1-4)GlcNAc(b1-2)Man(a1-6)]Man(b1-4)GlcNAc(b1-4)GlcNAc
# Procedure, shortened: as §1
# [13] = biological target: Neu5Ac(a2-6)Gal(b1-4)GlcNAc(b1-2)Man(a1-3)[Neu5Ac(a2-6)Gal(b1-4)GlcNAc(b1-2)Man(a1-6)]Man(b1-4)GlcNAc(b1-4)GlcNAc
# Procedure, shortened: as §1
# [14] = biological target: Neu5Ac(a2-6)Gal(b1-4)GlcNAc(b1-2)Man(a1-3)[Neu5Ac(a2-6)Gal(b1-4)GlcNAc(b1-2)Man(a1-6)]Man(b1-4)GlcNAc(b1-4)[Fuc(a1-6)]GlcNAc
# Procedure, shortened: as §1
# [15] = biological target: Neu5Ac(a2-6)Gal(b1-4)GlcNAc(b1-3)Gal(b1-4)GlcNAc(b1-3)Gal(b1-4)GlcNAc
# Procedure, shortened: as §1
# [16] = biological target: Neu5Ac(a2-6)Gal(b1-4)GlcNAc(b1-6)GalNAc
# Procedure, shortened: as §1
# [17] = biological target: Neu5Ac(a2-6)Gal(b1-4)GlcNAc6S
# Procedure, shortened: as §1
# [18] = biological target: Neu5Ac(a2-8)Neu5Ac(a2-3)Gal(b1-4)GlcNAc
# Procedure, shortened: as §1
# [19] = biological target: Neu5Ac(a2-8)Neu5Gc(a2-3)Gal(b1-4)GlcNAc
# Procedure, shortened: as §1
# [20] = biological target: Neu5Gc(a2-3)Gal(b1-3)GlcNAc
# Procedure, shortened: as §1
# [21] = biological target: Neu5Gc(a2-3)Gal(b1-3)[Fuc(a1-4)]GlcNAc
# Procedure, shortened: as §1
# [22] = biological target: Neu5Gc(a2-8)Neu5Gc(a2-3)Gal(b1-4)GlcNAc(b1-3)Gal(b1-4)GlcNAc
# Procedure, shortened: as §1
# [23] = biological target: Neu5Gc(a2-8)Neu5Gc(a2-6)Gal(b1-4)GlcNAc
# Procedure, shortened: as §1
binder,measurement,setting,value
B1,glycan array binding signal (z-score),[1],2.07
same,glycan array binding signal (z-score),[2],0.793
same,glycan array binding signal (z-score),[3],-0.351
same,glycan array binding signal (z-score),[4],-0.779
same,glycan array binding signal (z-score),[5],2.45
same,glycan array binding signal (z-score),[6],-1.05
same,glycan array binding signal (z-score),[7],-0.589
same,glycan array binding signal (z-score),[8],-0.712
same,glycan array binding signal (z-score),[9],-0.167
same,glycan array binding signal (z-score),[10],-0.648
same,glycan array binding signal (z-score),[11],-0.023
same,glycan array binding signal (z-score),[12],-0.733
same,glycan array binding signal (z-score),[13],-0.249
same,glycan array binding signal (z-score),[14],0.138
same,glycan array binding signal (z-score),[15],-0.315
same,glycan array binding signal (z-score),[16],0.508
same,glycan array binding signal (z-score),[17],-0.912
same,glycan array binding signal (z-score),[18],-0.026
same,glycan array binding signal (z-score),[19],14.4
same,glycan array binding signal (z-score),[20],-0.935
same,glycan array binding signal (z-score),[21],-0.874
same,glycan array binding signal (z-score),[22],-0.859
same,glycan array binding signal (z-score),[23],0.393

# — the supplement of paper PMC8728848
